{"source": "ChEMBL document CHEMBL4513216", "about": "“Probing the Open Global Health Chemical Diversity Library for Multistage-Active Starting Points for Next-Generation Antimalarials” (ACS Infect Dis, 2020)", "note": "About 8,600 (12%) of roughly 69,000 compounds showed an effect of 50% or more. Shown is part of a subset that was picked to be rich in strong results.", "data": [{"tested_on": "Plasmodium berghei", "experiment": "Screen against P. berghei liver stage (PbLuc), transformed with Luciferase, at 10uM", "type": "functional, HepG2", "conditions": "tested at 10 uM", "units": {"INHIBITION": "%"}, "values": [{"molecule": "CC(C)CC(=O)N1CCC2(CC1)OC(C(N)=O)Cn1ccnc12", "note": "(configuration not stated)", "INHIBITION": 7.7}, {"molecule": "Cc1ccc(NC2CCN(C(=O)c3ccco3)CC2)nn1", "INHIBITION": -17}, {"molecule": "O=C(c1cscn1)N1CCC2(CCCN(CCOc3ccccc3)C2)C1", "note": "(configuration not stated)", "INHIBITION": -31.9}, {"molecule": "Cc1nc(N2CCCC2)nc2c1CCN(C(=O)C1CCCCC1)CC2", "INHIBITION": -42.8}, {"molecule": "COc1c(C2CCCN2c2ncnc3sccc23)c(C)nn1C", "note": "(configuration not stated)", "INHIBITION": 40}, {"molecule": "O=C(Nc1cnccn1)[C@H]1COC[C@H]2CN(C3CCCC3)C[C@H]21", "INHIBITION": -14.6}, {"molecule": "N#CC1(C(=O)N2CCN(Cc3cscn3)CC2)CCCCC1", "INHIBITION": 25.6}, {"molecule": "CC(CNS(C)(=O)=O)Oc1cccc(Cl)c1", "note": "(configuration not stated)", "INHIBITION": 23.8}, {"molecule": "Cc1nc(N)sc1C(=O)N[C@H]1CN(CCO)C[C@@H]1C1CC1", "INHIBITION": 12}, {"molecule": "O=C(NCc1nncn1-c1ccccc1)C1CC1", "INHIBITION": -21.8}, {"molecule": "Cc1n[nH]c2c1C(c1cnn(C)c1)SCC(=O)N2", "note": "(configuration not stated)", "INHIBITION": -2.37}, {"molecule": "CN(C)C(=O)CNC(=O)c1cc2c(s1)CCN2S(C)(=O)=O", "INHIBITION": 26.3}, {"molecule": "CCc1nnc2n1CCN(C(=O)CN(C)C1CC1)C2", "INHIBITION": 51.1}, {"molecule": "CC(C)(C)n1ncc2c1CCCC2NCc1ccc2ncccc2c1", "note": "(configuration not stated)", "INHIBITION": 72.8}, {"molecule": "CC(C)(C)CC(=O)NCCn1nc(C2CCNC2)c2cccnc21", "note": "(configuration not stated)", "INHIBITION": 54.5}, {"molecule": "CNS(=O)(=O)CCn1cc(-c2cc3c(cc2OC)CCC3)nn1", "INHIBITION": 37.3}, {"molecule": "CCCNC(=O)CCNC(=O)N1CCC(=Cc2ccccc2)CC1", "INHIBITION": 9}, {"molecule": "Cc1cccc(CNC(=O)Nc2ccn(CCCC(=O)N(C)C)n2)c1", "INHIBITION": -6.52}, {"molecule": "COCCNc1nc(N2CCCC2)nc2nccnc12", "INHIBITION": 6.29}, {"molecule": "O=C(CN1CCN(CCO)CC1)NCc1ccc(Cl)s1", "INHIBITION": 53.8}, {"molecule": "NC(=O)CN(Cc1ncc(-c2ccc(F)cc2)o1)C1CCCC1", "INHIBITION": -13.6}, {"molecule": "O=C(CCC1CCCO1)NCCCO", "note": "(configuration not stated)", "INHIBITION": 51}, {"molecule": "CCN(CC1CCOC1)C(=O)c1cn2ccc(C)cc2n1", "note": "(configuration not stated)", "INHIBITION": 30.5}, {"molecule": "CN1CC2(CCN(Cc3cc(Cl)ccc3OCC(=O)O)CC2)OC1=O", "INHIBITION": 33.3}, {"molecule": "CC(Cc1ccccc1F)NC(=O)CCC1=NC(=C2N=CN=N2)NO1", "note": "(configuration not stated)", "INHIBITION": 60.4}, {"molecule": "Cc1cc(C(F)(F)F)c2c(=O)n(Cc3ccon3)n(C)c2n1", "INHIBITION": 14.3}, {"molecule": "CCNC(=O)Nc1ncc(-c2cccnc2)s1", "INHIBITION": 4.41}, {"molecule": "COc1cc(N2CCC3(CCCN3Cc3ccn(C)n3)CC2)ncn1", "INHIBITION": 21.7}, {"molecule": "Cc1c(C2CCOC(C)(C)C2)nc(N)c(C#N)c1-c1ccc(O)cc1", "note": "(configuration not stated)", "INHIBITION": 30.1}, {"molecule": "O=C(NCC1CCN(CCc2ccccc2)C1)NCC1(O)CCC1", "note": "(configuration not stated)", "INHIBITION": 53.8}, {"molecule": "c1cc(CN2CCCCC2)cc(NCc2cc[nH]n2)c1", "INHIBITION": 2.22}, {"molecule": "Cc1ccc(OCc2ccc(C(=O)O)s2)cc1C", "INHIBITION": -32.9}, {"molecule": "CCOC(=O)C1(Cc2cccc(Cl)c2)CCCN(Cc2ncc[nH]2)C1", "note": "(configuration not stated)", "INHIBITION": 46.7}, {"molecule": "O=C(O)[C@@H]1CN(C(=O)CSCC2CC2)C[C@H]1c1ccccn1", "INHIBITION": -87}, {"molecule": "CCOC(=O)[C@H]1[C@@H](O)C(=O)N(C)C12CCN(C(=O)CC(C)C)CC2", "INHIBITION": 22.2}, {"molecule": "CNC(=O)c1cc2c(nc1NCC1CC1)CCN(S(C)(=O)=O)CC2", "INHIBITION": -8.94}, {"molecule": "Cc1nc(CN2CCCC2Cn2ccnc2C(C)C)nc2ccccc12", "note": "(configuration not stated)", "INHIBITION": 30.4}, {"molecule": "CCOC(=O)CN1CCC2(CC1)CC(=O)c1ccc(OC)cc1O2", "INHIBITION": 72.4}, {"molecule": "CCCn1nc(C(=O)NC2(c3ccc(Cl)cc3)CCCC2)ccc1=O", "INHIBITION": -51.3}, {"molecule": "Oc1cc(-c2cccs2)nc(C2CCCN(CC3=CCCOC3)C2)n1", "note": "(configuration not stated)", "INHIBITION": 23.9}, {"molecule": "Cc1ccccc1CN1CCC2(COCc3cnc(N(C)C)nc32)C1", "note": "(configuration not stated)", "INHIBITION": 21.8}, {"molecule": "CN1CCCCc2c1nc1c(c2N)CCC1", "INHIBITION": 8.46}, {"molecule": "CCc1nnc(Nc2cccc(C3CCN(CC4CC4)CC3)n2)s1", "INHIBITION": 14.7}, {"molecule": "COCc1nc2cc(NCc3sc(C)nc3C)ccc2o1", "INHIBITION": 65.4}, {"molecule": "CCN(CC)CCNCc1cc(O)c2cc(C)ccc2n1", "INHIBITION": 16.3}, {"molecule": "CS(=O)(=O)N1Cc2cnn(CC3CC3)c2C(COCC2CC2)C1", "note": "(configuration not stated)", "INHIBITION": 53.4}, {"molecule": "COCCN1CCO[C@H]2CN(C(=O)c3cccs3)C[C@H]21", "INHIBITION": 77.7}, {"molecule": "COc1cccc(CNc2nc(O)cc(C3CC(=O)N(C)C3)n2)c1", "note": "(configuration not stated)", "INHIBITION": 17.1}, {"molecule": "NC(=O)CN1CCCC(Cc2ccc(N)nn2)C1", "note": "(configuration not stated)", "INHIBITION": 8.72}, {"molecule": "CCn1cc(Cl)c(C(=O)Nc2ccc3c(c2)C(C)(C)C(=O)N3C)n1", "INHIBITION": 20.9}, {"molecule": "Cc1ncc(CN(C)Cn2nc(-c3ccccc3)oc2=O)s1", "INHIBITION": 3.41}, {"molecule": "OC(CN1CCN(Cc2nnc(C3CC3)o2)CC1)c1ccccc1", "note": "(configuration not stated)", "INHIBITION": -7.06}]}]}
